Data on 82 compounds can be found in PubChem BioAssay AID720648 (The Scripps Research Institute Molecular Screening Center, 2013).

Screen size: about 370,000 compounds; about 3,100 (0.84%) were called active. The sample holds actives, similar compounds and a random draw of the others, so the mix is not that of the screen. Values without a mark were called inactive.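 The calls were made as follows: active = inhibition above the mean of compounds lying between control limits plus 3 SD, set per campaign (cut at about 8.5% in these data); inactive = the rest.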

The target of this assay is Disintegrin and metalloproteinase domain-containing protein 17 (Homo sapiens) (UniProt P78536). Put plainly: ADAM17 inhibitors, primary screen, biochemical, QFRET (AID 720648).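 Also: 0% = DMSO-only wells as the low control.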 To be noted: recombinant ADAM17, EDANS/DABCYL FRET peptide cleavage; at 6.95 µM; stronger effect = higher value.
Sequence of Disintegrin and metalloproteinase domain-containing protein 17 (Homo sapiens) (P78536 215-824 limits assumed): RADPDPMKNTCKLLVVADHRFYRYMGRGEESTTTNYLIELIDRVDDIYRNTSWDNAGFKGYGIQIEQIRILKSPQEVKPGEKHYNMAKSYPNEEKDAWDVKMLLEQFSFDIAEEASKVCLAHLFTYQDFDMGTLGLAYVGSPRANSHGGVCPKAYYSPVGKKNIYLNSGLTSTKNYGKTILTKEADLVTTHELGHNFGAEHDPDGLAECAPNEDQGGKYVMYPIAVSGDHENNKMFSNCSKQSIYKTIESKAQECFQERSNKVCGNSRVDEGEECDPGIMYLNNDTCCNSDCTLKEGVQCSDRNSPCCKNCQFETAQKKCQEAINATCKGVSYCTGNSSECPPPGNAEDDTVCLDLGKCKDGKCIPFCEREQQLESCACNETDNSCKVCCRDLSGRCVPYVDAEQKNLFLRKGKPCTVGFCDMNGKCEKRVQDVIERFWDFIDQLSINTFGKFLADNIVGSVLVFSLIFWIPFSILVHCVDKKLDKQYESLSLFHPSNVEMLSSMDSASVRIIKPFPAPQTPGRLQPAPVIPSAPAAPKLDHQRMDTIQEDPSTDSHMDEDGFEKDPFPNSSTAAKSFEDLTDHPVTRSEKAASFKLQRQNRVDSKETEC
Turning to `C=CCN(Cc1ccc2c(c1)OCO2)C(C#CC1CC1)C(C)(C)C` (configuration not stated), the inhibition was -5.97%. As for `COc1ccc(-n2c(COc3ccccc3)nnc2SCC(=O)Nc2ccc3c(c2)OCO3)cc1`, the figure is 4.09%; as for `COC(=O)c1ccccc1-n1cc(COC(=O)NCCc2ccccc2)nn1`, -7.96%; as for `CN(C)c1ccc(NC(=O)NC2CCCCN(Cc3ccc(Cl)cc3)C2=O)cc1` (configuration not stated), 8.69% (active). With `O=C(CSc1nnc(Nc2ccccc2)s1)Nc1cccnc1Cl`, the inhibition was 8.69% (active). For `Cc1ccc(NC(=O)c2cc(C)nn2-c2ccccc2)c(C)c1`, the inhibition is 3.11%. As for `Cc1ccc(C2=CCN(C)C(=O)N2c2ccc(Cl)cc2)cc1`, the figure is 0.02%; as for `CCCCN=C1N/C(=C\c2ccco2)C(=O)N1c1ccccc1`, -3.3%; as for `C[C@H](CO)N1C[C@H](C)[C@@H](CN(C)C(=O)C2CCCCC2)OCc2cnnn2CCCC1=O`, 3%. In the case of `O=S1(=O)c2ccc(N3CCN(Cc4ccccc4F)CC3)cc2Oc2ccccc2CN1Cc1cn(Cc2ccc(Cl)cc2)nn1`, the inhibition was 7.88%.

Turning to `C=CCC[C@@H](Cc1ccc(F)cc1)C(=O)OC[C@H](Cc1c[nH]c2ccccc12)NC(=O)[C@@H](CC=C)CC(=O)N(CCO)Cc1ccccc1`, the inhibition is 20.9% (active).

In the case of `COc1ccccc1CCNC(=O)C1CCN(c2nc(C)cc(C)n2)CC1`, the inhibition is -1.54%. `Cc1nc2ccc(C(=O)N3CCN(C(=O)C(C)(C)C)CC3)cc2n1C1CCCC1`: the inhibition is 3.54%. As for `COc1ccc(Cn2ccc3ccc(-c4ccc5ccn(Cc6ccccc6C)c5c4)cc32)cc1`, the inhibition was -14.6%. On to `C=C(C)COc1ccc(-c2n[nH]c(C)c2-c2ccccc2)c(O)c1`, for which the inhibition was 10.9% (active). For `CS(=O)(=O)Nc1cccc(C2=NN(C(=O)c3cccc(F)c3)C(c3cccs3)C2)c1` (configuration not stated), the inhibition is 1.09%. Take `Cc1ccccc1CN1CCCCC(NC(=O)c2cccc(C#N)c2)C1=O` (configuration not stated): the inhibition is -3.86%. As for `Cc1ccc(S(=O)(=O)N(C)CC(=O)NCCc2c[nH]c3ccccc23)cc1`, the figure is 0.52%; as for `O=C(Nc1cc(F)cc(F)c1)OC1CCC12CCC(c1ccccc1)CC2` (configuration not stated), 3.79%. For `C[C@@H]1CN([C@H](C)CO)C(=O)CCCn2nncc2CO[C@@H]1CN(C)C(=O)OCc1ccccc1`, the inhibition was -3.01%. `O=S1(=O)c2c(cccc2N2CCSCC2)Oc2ccccc2CN1Cc1cn(Cc2ccc(F)cc2)nn1`: the inhibition was -0.02%. For the compound `C=CC(COCc1ccccc1)N(Cc1ccccc1)S(=O)(=O)c1ccccc1Br` (configuration not stated), the inhibition was -0.15%. As to `CC(=O)c1cc(-c2ccc3ccccc3c2)c(=O)n2c1CCC2`, the inhibition was -8.84%. `COc1ccc(C2(c3ccc(OC)cc3)NC(=O)N(CC(=O)Nc3cc(C)on3)C2=O)cc1`: the inhibition was 2.54%. As for `O=C(C1CCCN1S(=O)(=O)c1ccccc1)N1CCc2ccccc2C1` (configuration not stated), the figure is 1.33%; as for `C=CCN1C(=O)[C@@H](CC(=O)N2CCN(C(=O)c3ccco3)CC2)[C@]2(C(=O)OC)CCCCC=C12`, 1.66%; as for `COc1ccc(Cl)cc1NC(=O)COC(=O)c1ccc(Br)o1`, -0.97%. Regarding `O=C1Nc2ccccc2OC1CC(=O)N1CCCCCCC1` (configuration not stated), the inhibition is -1.23%. As for `Cc1cc(=O)[nH]c(SCC(=O)Nc2ccc(Cl)cc2C)n1`, the figure is 3.04%; as for `O=C(COC(=O)c1ccc2c(c1)OCCO2)NCc1ccccc1Cl`, -2.66%. With `C=CCC[C@H](Cc1ccc(F)cc1)C(=O)OC[C@@H](NC(=O)[C@@H](CC=C)CC(=O)N[C@H](CO)Cc1ccccc1)C(C)(C)C`, the inhibition was 4.84%. In the case of `O=C(c1ccncc1)N1CC[C@H]2[C@H](CCCN2Cc2ccc(F)cc2)C1`, the inhibition is 1.14%. Then `O=C(OC12CCCN(C1)/C(=C/c1ccccc1)C2)c1ccco1` (configuration not stated), with 6.28%; and `COc1cccc(C2CC(c3ccccc3)=NN2S(=O)(=O)c2ccccc2)c1OC` (configuration not stated), with 14% (active). With `COC(=O)[C@H](C(C)C)N(CCc1cn(Cc2ccccc2)nn1)S(=O)(=O)c1ccc(F)cc1Br`, the inhibition was -0.43%. Consider `CC1CC(=O)N(CC(=O)Nc2cccc(Cl)c2)c2ccccc2S1(=O)=O` (configuration not stated), for which the inhibition was 0.03%. For the compound `CC(=O)Nc1ccc(S(=O)(=O)N2CCN(CCCOc3cc(C)ccc3C)CC2)cc1`, the inhibition is 9.18% (active). Regarding `O=C(c1ccccc1)c1ccc(-c2ccccc2C(=O)NC2CCCCN(Cc3ccc(Cl)cc3)C2=O)cc1` (configuration not stated), the inhibition is -0.61%. Regarding `Cc1ccccc1OS(=O)(=O)c1cccc([N+](=O)[O-])c1`, the inhibition was 3.53%. As to `Cc1ccc(S(=O)(=O)N2CCN(C(=O)COC(=O)CNC(=O)c3ccc(C(C)(C)C)cc3)CC2)c(C)c1`, the inhibition is -2.11%. Take `C=CCC[C@@H](Cc1ccc(F)cc1)C(=O)OC[C@@H](C)NC(=O)[C@H](CC=C)CC(=O)N(CCO)Cc1ccccc1`: the inhibition was 0.31%. For `Cc1ccc(-n2c(SCC(=O)Nc3ccc(S(=O)(=O)Nc4nccs4)cc3)nnc2-c2ccccn2)cc1`, the inhibition was 2.5%. On to `CC(C)(C)c1ccc(CSc2nnc(-c3cccs3)o2)cc1`, for which the inhibition was -1.78%.

As for `O=C(COc1ccccc1)Nc1nonc1NC(=O)COc1ccccc1`, the inhibition was -4.34%. Then `CN(NS(=O)(=O)c1cccs1)c1ncc(C(F)(F)F)cc1Cl`, with -1.66%; and `O=C(CSc1ccccc1)Nc1cc(Cl)ccc1Oc1ccccc1`, with 2.94%; and `CS(=O)(=O)Nc1cccc(C2=NN(S(=O)(=O)c3ccccc3)C(c3cccs3)C2)c1` (configuration not stated), with 8.71% (active). On to `COc1ccc(Cl)cc1NC(=O)c1cccc(N2C(=O)C3CC=CCC3C2=O)c1` (configuration not stated), for which the inhibition is -4.89%. Regarding `CC1=CC(C)(C)NC(=S)N1c1ccccc1`, the inhibition is -5.69%. As for `O=C(CSc1nc2c(c(=O)[nH]1)CCCC2)N1CCCCC1`, the inhibition is -1.39%. Then `Cc1cc(Nc2ccccc2)n(C(=O)c2ccc(N)cc2)n1`, with 8.62% (active); and `CCCC[C@H](C(=O)N(CC)c1ccccc1)[C@@H](O)c1ccc2ccccc2c1`, with 4.5%.

In the case of `Cc1c(C(C)c2ccccc2O)[nH]c2ccccc12` (configuration not stated), the inhibition was 4.61%. Regarding `CCCCCC(=O)N1C[C@H](O)[C@@H](n2cc(COC(=O)c3ccccc3)nn2)C[C@@H]1c1ccc(C)cc1`, the inhibition was 8.64% (active). `CCOC(=O)c1ccc(CS(=O)c2ccc(Cl)cc2)o1` (configuration not stated): the inhibition was -2.74%. As for `CCOC(=O)[C@]12CCCC3=C1N(CCC3)C(=O)[C@@H](CC(=O)NCc1cccs1)C2`, the inhibition was 0.06%. Consider `COCCNC(=O)c1ccc(-n2c(SCc3cccnc3)nc3ccccc3c2=O)cc1`, for which the inhibition is -0.26%. For the compound `C=CCC[C@H](Cc1ccc(F)cc1)C(=O)OC[C@H](C)NC(=O)[C@H](CC=C)CC(=O)N(CCO)Cc1ccccc1`, the inhibition was 0.15%. With `O=C(Nc1ccc(Br)cc1)OCCN1C(=O)CCC12CCC(c1ccccc1)CC2` (configuration not stated), the inhibition was -0.94%. Consider `C#CCN(C[C@H]1[C@H](OC(=O)NC2CCCC2)[C@H](OC(=O)NC2CCCC2)C[C@H]2C(=O)N(c3ccccc3)C(=O)[C@@H]12)S(=O)(=O)c1ccc(C)cc1`, for which the inhibition is 9.64% (active). In the case of `O=C(NCc1cccs1)C1CCN(S(=O)(=O)c2ccccc2[N+](=O)[O-])CC1`, the inhibition is 1.09%.

In the case of `Cc1nnc(SCC(=O)Nn2cnnc2)s1`, the inhibition is 8.83% (active). As to `Cc1cc(C)n2ncc(C(=O)Nc3ccc4c(c3)OCCO4)c2n1`, the inhibition was -3.48%. With `O=C(OCC#CCSc1nnc(-c2ccco2)o1)c1ccc(F)cc1`, the inhibition was -3.45%. In the case of `C=CC[C@H](CC(=O)N(CCO)Cc1ccccc1)C(=O)N[C@@H](COC(=O)[C@@H](CC=C)Cc1ccc(F)cc1)Cc1ccccc1`, the inhibition was 13.2% (active). Take `CC1(C)C=Cc2c(ccc3c2OC[C@@H](c2ccc(O)cc2O)C3)O1`: the inhibition is 19.4% (active). As to `COc1cc(C(=O)NNC(=O)c2ccc(S(=O)(=O)N3CCCCC3)cc2)cc(OC)c1OC`, the inhibition was 0.14%. On to `COc1ccc([C@@H]2[C@@H]3C(=O)N(C(C)(C)C)C(=O)[C@@H]3[C@]3(Cc4ccccc4)C(=O)N(c4cccc(Br)c4)C(=O)N23)cc1`, for which the inhibition was 13.1% (active). On to `O=C(NCCCc1ccccc1)[C@H](Cc1ccccc1)NC1(C(=O)NCCc2c[nH]c3ccccc23)CCC1`, for which the inhibition was 3.66%. Then `CCn1c(SCC(=O)N/N=C/c2ccccc2OCC(=O)O)nnc1-c1ccc(C(C)(C)C)cc1`, with -1.28%. `Clc1ccc(-n2c(COc3ccccc3)nnc2SCc2nc3ccccc3[nH]2)cc1`: the inhibition was 1.5%. In the case of `CCN(CC)C(=O)CC[C@@H]1CC[C@]2(CCCN(S(=O)(=O)C3CCCCC3)C2)O1`, the inhibition is -0.83%.

With `O=C(COC(=O)c1ccccc1)Nc1ccccc1Sc1ccccc1`, the inhibition is 9.99% (active). As for `N#CCCN(C(=O)COC(=O)C1CCN(c2ccc(C(F)(F)F)cn2)CC1)c1ccc(F)cc1`, the figure is -2.71%.

With `Cc1cc(C)cc(OCC(=O)O/N=C(\N)Cc2ccc([N+](=O)[O-])cc2)c1`, the inhibition is 3.53%. Then `COc1ccc(N2CCN(CCNS(=O)(=O)c3ccc(C(C)(C)C)cc3)CC2)cc1`, with 1.38%; and `COc1cc(NC(=O)C2CCCN(S(=O)(=O)c3ccc(C(C)(C)C)cc3)C2)cc(OC)c1` (configuration not stated), with 3.29%; and `COc1cccc(CNc2nc(C(F)(F)F)nc3ccccc23)c1`, with 10.3% (active). As for `CC(C)(C)c1ccc(C(=O)Nc2cc(Cl)c(Br)cc2C(=O)O)cc1`, the inhibition was 8.45%. Consider `Cn1nc(C(F)(F)F)c2cc(NC(=O)OCC(C)(C)C)sc21`, for which the inhibition was 8.91% (active). As for `COc1cccc(NS(=O)(=O)c2ccc(-c3coc(C)n3)cc2)c1`, the inhibition is 0.72%. On to `CC[C@@H](CCC(=O)N(c1ccccc1)c1ccccc1)C1CC1`, for which the inhibition is -3.63%.

The term inhibition denotes the drop in the measured response relative to a control, in per cent.
